Data on 47 compounds can be found in PubChem BioAssay AID1851 (National Center for Advancing Translational Sciences (NCATS), 2009).

SMILES strings stand for the structures. The whole screen tested about 16,000 compounds, of which about 5,800 (36%) were called active. Inconclusive results (about 23%) are left out. The list shows a part of the results. A number with no mark means an inactive call. Calls come from the whole dose curve; as a rule, active = well fitted curve in the direction sought with a large enough effect; inconclusive = small, poorly fitted or top-dose-only effect, or effect the other way; inactive = no such curve, though single readings can be large or run the other way.

Broadly, the AC50 is the concentration giving half of the maximal activity seen.
% is set by controls: 0 for no effect and ±100 for the full control effect.

Cytochrome P450 2C19 (Homo sapiens), sequence (P33261 whole entry, looked up): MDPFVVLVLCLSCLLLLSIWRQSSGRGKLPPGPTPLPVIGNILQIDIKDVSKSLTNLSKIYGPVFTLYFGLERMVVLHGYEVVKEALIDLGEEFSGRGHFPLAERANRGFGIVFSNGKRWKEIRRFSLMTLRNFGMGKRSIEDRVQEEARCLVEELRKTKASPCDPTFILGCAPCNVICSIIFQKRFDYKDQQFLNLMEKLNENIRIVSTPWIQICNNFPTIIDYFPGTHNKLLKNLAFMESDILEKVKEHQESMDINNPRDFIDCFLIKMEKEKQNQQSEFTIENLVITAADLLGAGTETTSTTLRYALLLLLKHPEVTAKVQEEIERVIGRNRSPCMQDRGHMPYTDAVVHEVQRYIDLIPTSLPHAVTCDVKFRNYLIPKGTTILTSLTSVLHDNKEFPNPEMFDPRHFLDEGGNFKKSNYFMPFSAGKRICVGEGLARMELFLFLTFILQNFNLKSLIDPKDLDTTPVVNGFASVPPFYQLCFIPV

The assay concerns the target Cytochrome P450 2C19 (Homo sapiens) (UniProt P33261). Kind of assay: Cytochrome panel assay with activity outcomes. The following applies: recombinant CYP, pro-luciferin dealkylation, luminescence, p450-cyp2c19; series mostly up to 57.1 µM; activity, negative = inhibition: at the top concentration.
Turning to `CN1CCc2cc3c(cc2[C@@H]1[C@@H]1OC(=O)c2c1ccc1c2OCO1)OCO3`, the concentration at half-maximal activity (AC50) is 0.0501 µM (active).
Same read-out and setting: then `C/C(=N\OC(=O)NC(C)C)c1sc(-c2ccccc2)nc1C`, with 10 µM (active); and `Cc1ccc(N(C)C(=O)Oc2cccc3ccc(C)nc23)cc1`, with 7.94 µM (active).
Regarding `CCN(CC)CCO[C@H]1CC[C@@]2(C)C(=CC[C@@H]3[C@H]2CC[C@]2(C)C(=O)CC[C@H]32)C1`, the “activity, negative = inhibition” value was -36%.
The same measure, in the same setting: then `CN(C)C(=O)Oc1cccc([N+](C)(C)C)c1`, with -3.75% [at 25.6 µM]; and `O=C(O)[C@H]1[O][Sb][O][C@@H](C(=O)O)C1O` (some centres not stated), with 15.3% [at 11.4 µM].
For the compound `C[C@@]12CC[C@H]3[C@@H](CC[C@@H]4C[C@H]5S[C@H]5C[C@]43C)[C@H]1CC[C@H]2O`, the concentration at half-maximal activity (AC50) was 0.0631 µM (active).
With `C[N+](C)(C)CCCCCCCCCC[N+](C)(C)C`, the “activity, negative = inhibition” value was 4.81% [at 25.6 µM].
Same read-out and setting: for `CC[N@+]1(C)CCC[C@@H](OC(=O)C(O)(c2ccccc2)c2ccccc2)C1` the value was -6.54% [at 25.6 µM]; for `COC(=O)Nc1nc2ccc(C(=O)c3cccs3)cc2[nH]1`, -1.51%.
For `CCN1C[C@]2(COC)CC[C@H](O)[C@@]34[C@@H]5C[C@H]6[C@@H](OC)[C@H]5[C@](O)(C[C@@H]6OC)[C@@](O)([C@@H](OC)[C@H]23)[C@@H]14`, the “activity, negative = inhibition” value is 33.2% [at 25.6 µM].
Still for that read-out and setting: for `C[C@]12CC[C@H](O)C[C@@H]1CC[C@H]1[C@H]2CC[C@]2(C)[C@H](C(=O)CO)CC[C@@H]12` the value was -19.9%.
Take `CN(C)Cc1c[nH]c2ccccc12`: the “activity, negative = inhibition” value is -31.4% [at 25.6 µM].
On the same count and under the same terms, for `COc1c2c(cc3c1OCO3)CCN(C)C2` the value was -28.1% [at 25.6 µM].
On the same count and under the same terms, for `COc1cc(CCN)c(OC)c(OC)c1` the value was 70.8% [at 11.4 µM]; for `Cc1cc(C(C)(C)C)cc(C)c1CC1=NCCN1`, -13.7%.
For `C[C@@]12CC[C@@H]3c4ccc(O)cc4CC[C@H]3[C@H]1CC[C@H]2O`, the “activity, negative = inhibition” value was -29.4% [at 25.6 µM].
As for `NCCCN1CCN(c2ccccc2)CC1`, the activity, negative = inhibition was 2.32% [at 11.4 µM].
In the case of `CN(C)CCC=C1c2ccccc2CCc2ccccc21`, the “activity, negative = inhibition” value was -25.8% [at 25.6 µM].
On to `C[C@@]12CCC(=O)C=C1C=C[C@H]1[C@H]3CC[C@](O)(CCC(=O)O)[C@]3(C)CC[C@@H]12`, for which the “activity, negative = inhibition” value was 1.95% [at 25.6 µM].
Consider `CC[C@H]1CN2CC[C@@H]1C[C@H]2[C@@H](O)c1ccnc2ccc(OC)cc12`, for which the “activity, negative = inhibition” value is -4.06% [at 25.6 µM].
With `CCN(CC)C1=NC(=[N+](CC)CC)c2ccccc21`, the “activity, negative = inhibition” value was -4.57%.
Turning to `O=C(O)CN1CCN(CC(=O)O)CC(=O)[O][Hg][O]C(=O)C1`, the AC50 is 0.794 µM (active).
Consider `CC(Oc1ccc(-c2ccccc2)cc1)C(=O)O` (configuration not stated), for which the AC50 is 28.2 µM (active).
Consider `COc1cc2c3cc1Oc1cc(ccc1O)C[C@@H]1c4c(cc(OC)c(O)c4Oc4cccc(c4)C[C@H]3N(C)CC2)CC[N+]1(C)C`, for which the AC50 result is “inactive”.
With `CC(C)CN1CC[C@@]2(CCCN(C(=O)Oc3ccccc3)C2)C1`, the “activity, negative = inhibition” value is -41%.
The same measure, in the same setting: for `Cc1c2cc[n+](CCN3CCCCC3)cc2c(C)c2c1[nH]c1ccc(O)cc12` the value was 17.2% [at 11.4 µM].
Regarding `C=CCN1C(=O)NC(=O)/C(=C/c2cccn2C)C1=O`, the “activity, negative = inhibition” value was -26.7%.
With `CCCC[N+]1(C)[C@@H]2CC(OC(=O)[C@@H](CO)c3ccccc3)C[C@H]1[C@H]1O[C@H]12` (some centres not stated), the “activity, negative = inhibition” value was 17.9%.
Take `Nc1ccc(CCN2CCN(c3cccc(C(F)(F)F)c3)CC2)cc1`: the AC50 is 7.94 µM (active).
For the compound `CN1CCCC2(CCN(C(=O)c3ccncc3)CC2)C1`, the “activity, negative = inhibition” value is -44.1%.
With `C[C@@H](Cc1cccc(C(F)(F)F)c1)NCCCc1ccccc1`, the AC50 is 1.26 µM (active).
In the case of `CN1[C@H]2CC(=O)C[C@@H]1[C@@H](O)C2`, the “activity, negative = inhibition” value is 8.15% [at 25.6 µM].
On to `C[C@@]12CC[C@H]3[C@@H](CCC4=CC(=O)CC[C@]43C)[C@H]1CC[C@H]2C(=O)CO`, for which the “activity, negative = inhibition” value is -17.4% [at 25.6 µM].
As for `COc1ccc(-n2nc(C(F)(F)F)cc2-c2ccc(Cl)cc2)cc1`, the concentration at half-maximal activity (AC50) was 7.94 µM (active).
Turning to `C[C@]12CC[C@H](O)C[C@@H]1CC[C@H]1[C@H]2CC[C@]2(C)C(=O)CC[C@@H]12`, the AC50 result was “inactive”.
The same measure, in the same setting: then `C[N+]1(C)[C@@H]2CC[C@H]1CC(OC(=O)[C@@H](CO)c1ccccc1)C2` (some centres not stated), with “inactive”; and `CN(N=O)C(=O)N[C@H]1C(O)OC(CO)[C@@H](O)[C@H]1O` (some centres not stated), with 7.94 µM (active).
With `O=S(=O)(c1ccccc1)N1CCCCC1c1cccnc1` (configuration not stated), the AC50 was 10 µM (active).
On to `S=C(S)N1CCCC1`, for which the AC50 is 3.98 µM (active).
Consider `CC1=NN(c2ccccc2)C(=O)[C@@H]1N=Nc1ccc([As](=O)(O)O)c(O)c1`, for which the activity, negative = inhibition is 22.8% [at 11.4 µM].
With `NC(N)=Nc1ccc2[nH]c3c(c2c1)C[C@]1(O)[C@@H]2Cc4ccc(O)c5c4[C@]1(CCN2CC1CC1)[C@H]3O5`, the “activity, negative = inhibition” value is 40.7%.
With `COc1cccc2c1[C@H](CO)N1[C@H](C#N)[C@@H]3C[C@H](C(=O)O)[C@@H]([C@@H]1C2)N3C`, the activity, negative = inhibition was 11.2% [at 11.4 µM].
With `O=[N+]([O-])O[C@H]1CO[C@H]2[C@H]1OC[C@@H]2O[N+](=O)[O-]`, the “activity, negative = inhibition” value is 43.3% [at 25.6 µM].
With `C[C@@]12CC[C@@H]3[C@@H](CC[C@H]4C[C@@H](O)CC[C@]43C)[C@H]1CC[C@@H]2c1cc(C(F)(F)F)n[nH]1`, the AC50 was 2.51 µM (active).
As for `NC(=O)c1cc(N2CC2)c([N+](=O)[O-])cc1[N+](=O)[O-]`, the “activity, negative = inhibition” value is -21%.
The same measure, in the same setting: for `CN(C)C(=O)Oc1ccc[n+](C)c1` the value was 73.3%.
